The target of test [1] is Estrogen receptor (Homo sapiens) (UniProt P03372). The test can be described thus: OT_ER_ERaERa_1440: Odyssey Thera (OT) 24-hour HEK293T Protein-Complementation Assay for Estrogen Receptor-alpha/-alpha Homodimer (AID 2283349).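 Further: hits raise fluorescence above DMSO for agonists and antagonists alike.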 The method, boiled down: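 HEK293T, stable ERα LBD (aa 310-547) homodimer PCA; 24 h compound exposure; mean fluorescence intensity (nuclear for agonists, nuclear plus cytoplasmic for antagonists) vs vehicle; positive fitting direction, DMSO baseline.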
Chain of Estrogen receptor (Homo sapiens) (P03372 whole entry, looked up, the tested form may be a part): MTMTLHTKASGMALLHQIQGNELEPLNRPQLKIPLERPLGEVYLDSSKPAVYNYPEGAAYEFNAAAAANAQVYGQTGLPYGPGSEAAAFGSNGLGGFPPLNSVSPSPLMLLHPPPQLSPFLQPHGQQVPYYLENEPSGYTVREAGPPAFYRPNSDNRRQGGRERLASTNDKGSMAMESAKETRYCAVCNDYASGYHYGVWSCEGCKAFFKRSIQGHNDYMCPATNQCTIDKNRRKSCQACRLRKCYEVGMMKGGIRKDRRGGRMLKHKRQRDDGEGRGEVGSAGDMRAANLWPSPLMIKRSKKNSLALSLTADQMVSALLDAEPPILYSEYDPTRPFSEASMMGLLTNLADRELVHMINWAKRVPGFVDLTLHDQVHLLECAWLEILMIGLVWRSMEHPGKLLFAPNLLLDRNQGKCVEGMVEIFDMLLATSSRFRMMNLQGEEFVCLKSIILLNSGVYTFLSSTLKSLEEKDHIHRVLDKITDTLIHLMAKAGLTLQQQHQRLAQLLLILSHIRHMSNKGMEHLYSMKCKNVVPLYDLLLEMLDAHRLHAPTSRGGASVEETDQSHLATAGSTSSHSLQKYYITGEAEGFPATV

Test [2] has the same target. In words: OT_ER_ERaERa_0480: Odyssey Thera (OT) 8-hour HEK293T Protein-Complementation Assay for Estrogen Receptor-alpha/-alpha Homodimer (AID 2283351).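 Further: rise in fluorescence from reassembled reporter fragments on ERα LBD homodimer in nucleus or whole cell.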 The method, boiled down:
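HEK293T cells stably expressing a PCA pair of ER alpha LBD (residues 310-547) were dosed for 8 hours. The gain in fluorescence intensity, nuclear for agonists and whole-cell for antagonists, was measured by laser scanning cytometry against DMSO vehicle.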

For test [3], the target named is chimpanzee Androgen Receptor (AR), AR (gene 747460) (UniProt O97775). In words: NVS_NR_cAR: NovaScreen (NVS) Nuclear Receptor Binding Assay for chimpanzee Androgen Receptor (AR) (AID 2283346).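 Further: radioligand displacement from AR measured by scintillation counting in a cell-free assay; a loss of bound radioligand signal versus DMSO counts as binding.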 The method in brief: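 Cell-free competition binding with insect-cell (Sf9/Sf21) extracted chimpanzee AR; scintillation signal from lysate at 72 h. Screened in duplicate at 25 uM, then concentration-response for actives; fitting relative to DMSO.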
Chain of chimpanzee Androgen Receptor (AR), AR (gene 747460) (O97775 whole entry, looked up): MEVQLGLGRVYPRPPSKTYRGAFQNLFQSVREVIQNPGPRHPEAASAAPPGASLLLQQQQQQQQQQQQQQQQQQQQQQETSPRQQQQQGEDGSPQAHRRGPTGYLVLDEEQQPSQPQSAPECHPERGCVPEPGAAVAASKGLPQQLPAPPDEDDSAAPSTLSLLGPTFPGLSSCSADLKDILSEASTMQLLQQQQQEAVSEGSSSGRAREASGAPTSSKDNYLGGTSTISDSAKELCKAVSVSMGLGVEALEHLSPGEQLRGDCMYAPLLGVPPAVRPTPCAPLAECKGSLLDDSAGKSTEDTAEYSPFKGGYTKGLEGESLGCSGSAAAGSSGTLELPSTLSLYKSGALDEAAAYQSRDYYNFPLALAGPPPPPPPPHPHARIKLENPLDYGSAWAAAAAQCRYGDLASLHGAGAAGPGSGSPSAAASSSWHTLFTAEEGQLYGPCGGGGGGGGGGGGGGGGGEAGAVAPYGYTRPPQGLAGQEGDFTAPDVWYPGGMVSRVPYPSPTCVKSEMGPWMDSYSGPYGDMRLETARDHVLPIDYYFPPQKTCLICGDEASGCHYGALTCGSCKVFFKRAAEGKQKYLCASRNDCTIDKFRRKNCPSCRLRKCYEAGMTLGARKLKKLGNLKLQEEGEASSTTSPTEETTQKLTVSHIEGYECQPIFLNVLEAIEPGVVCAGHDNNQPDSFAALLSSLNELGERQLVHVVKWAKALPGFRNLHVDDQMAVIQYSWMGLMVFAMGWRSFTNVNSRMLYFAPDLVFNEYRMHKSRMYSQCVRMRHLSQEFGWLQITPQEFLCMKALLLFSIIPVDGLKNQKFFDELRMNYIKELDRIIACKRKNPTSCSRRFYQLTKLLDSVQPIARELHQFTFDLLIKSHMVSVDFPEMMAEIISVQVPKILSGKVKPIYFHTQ

Test [4] addresses T1, Estrogen receptor (Homo sapiens) + Estrogen receptor beta (Homo sapiens) (UniProt P03372+Q92731). In words: OT_ER_ERaERb_0480: Odyssey Thera (OT) 8-hour HEK293T Protein-Complementation Assay for Estrogen Receptor-alpha/-beta Heterodimer (AID 2283352). The method, boiled down:
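HEK293T protein-fragment complementation assay of ER-alpha/ER-beta LBD heterodimerisation, read 8 h after dosing. Mean nuclear/cytoplasmic fluorescence intensity measured by laser scanning cytometry; gain of signal fitted relative to DMSO.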

Test [5] addresses T1, Estrogen receptor (Homo sapiens) + Estrogen receptor beta (Homo sapiens). The test can be described thus: OT_ER_ERaERb_1440: Odyssey Thera (OT) 24-hour HEK293T Protein-Complementation Assay for Estrogen Receptor-alpha/-beta Homodimer (AID 2283356).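 Further: heteromer of ER alpha and ER beta binding domains; hits raise reporter fluorescence and both agonists and antagonists give an increase.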 The method in brief:
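HEK293T stably expressing a PCA of ER alpha LBD (aa 310-547) and ER beta LBD (aa 263-489). After 24 h compound exposure, mean fluorescence intensity in nucleus (agonists) or nucleus and cytoplasm (antagonists) measured by laser scanning cytometry versus vehicle.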

Test [6] addresses Estrogen receptor beta (Homo sapiens) (UniProt Q92731). In words: OT_ER_ERbERb_0480: Odyssey Thera (OT) 8-hour HEK293T Protein-Complementation Assay for Estrogen Receptor-beta/-beta Homodimer (AID 2283357).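 Further: active means signal gain over DMSO baseline.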 The method, boiled down: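 ER-beta LBD homodimer PCA stably expressed in HEK293T; 8 h compound exposure, then formaldehyde fixation and Draq5 staining. Gain in nuclear/cytoplasmic fluorescence intensity versus DMSO vehicle, read on laser scanning cytometer.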

Test [7] addresses bovine Estrogen Receptor (ER), ESR1 (gene 407238) (UniProt P49884). The test can be described thus: NVS_NR_bER: NovaScreen (NVS) Nuclear Receptor Binding Assay for bovine Estrogen Receptor (ER) (AID 2283345).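 Further: actives lower the bound radioligand count which means they displace the ER ligand.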 The method in brief: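 Displacement of a radioligand from estrogen receptor in bovine uterine membrane preparations; scintillation signal taken at 18 hours, DMSO as baseline. Single-concentration duplicates (25 uM) preceded concentration-response follow-up of actives.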

Test [8] has as its target human Thyroid Receptor Alpha (TRa), THRA (gene 7067) (UniProt P10827). The test can be described thus: NVS_NR_hTRa_Antagonist: NovaScreen (NVS) Nuclear Receptor Binding Assay for human Thyroid Receptor Alpha Antagonism (TRa) (AID 2283362).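 Further: activity is loss of signal relative to DMSO baseline.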 The method, boiled down: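 Cell-free AlphaLISA chemiluminescent binding read 1 h after dosing, antagonist mode; signal loss versus DMSO baseline. Primary screen in duplicate at 25 uM, then concentration series for actives.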

In test [9] the target is Androgen Receptor/SRC-1 Co-activator, AR (gene 367) (UniProt P10275). The test can be described thus: OT_AR_ARSRC1_0960: Odyssey Thera (OT) 16-hour HEK293T Protein-Complementation Assay for Androgen Receptor/SRC-1 Co-activator (AID 2283353).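 Further: actives raise the signal above DMSO so potency reflects increased AR and SRC-1 complex.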 The method, boiled down:
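Endpoint is gain-of-signal N/C fluorescence ratio in the 488 nm channel versus DMSO, from at least 400 cells per image, measured 16 h post-dosing. Cells: HEK293T stably carrying split-Venus AR/SRC-1 complementation constructs.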

Test [10] shares this target. The test can be described thus: OT_AR_ARSRC1_0480: Odyssey Thera (OT) 8-hour HEK293T Protein-Complementation Assay for Androgen Receptor/SRC-1 Co-activator (AID 2283354).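 Further: hits raise the complementation signal above DMSO so AC50 marks enhancers.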 The method, boiled down: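 Reconstituted split-Venus YFP signal from AR–SRC-1 interaction, read by imaging 8 h post-dose in stable HEK293T lines. The 488 nm nucleus-to-cytoplasm ratio (≥400 cells/image) was fitted upward against DMSO.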

The next test deals with PGR (gene 5241) (UniProt P06401). In words: NVS_NR_hPR: NovaScreen (NVS) Nuclear Receptor Binding Assay for human Progestron Receptor (PR) (AID 2283360).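 Further: active means loss of bound radioligand signal versus DMSO baseline.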 The method in brief:
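T47D-derived receptor preparation, cell-free, with tritiated or iodinated radioligand displacement measured by scintillation 18 h post-dosing. Single 25 uM duplicate screen, then concentration series; signal loss relative to DMSO.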

In test [11] the target is Bile acid receptor (Homo sapiens) (UniProt Q96RI1). The test can be described thus: NVS_NR_hFXR_Agonist: NovaScreen (NVS) Nuclear Receptor Binding Assay for human Farnesoid X Receptor Agonism (FXR) (AID 2283347). The method, boiled down: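 Agonist-mode FXR assay read by time-resolved FRET 1 h after compound addition, using isolated human receptor protein without cells. Duplicate 25 uM single-point primary screen, concentration series for confirmed actives; DMSO as baseline.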

Several values for one entry are separate records, joined by “and”; a condition that tells them apart may be missing. Identical values can stand only once. Results filed as inconclusive are left out. Where a structure was tested more than once in an assay, its records may differ in their call. Activity calls are given as the source filed them. How the source made its calls: active means hit-call score of the fitted dose curve at least 0.9, where 1 is the maximum; inconclusive means response in the unintended direction; inactive means score below 0.9.

A word on the AC50: it is the concentration giving half of the maximal activity seen.

T1 sequence (P03372 whole entry, looked up, the tested form may be a part): as the sequence (P03372 whole entry, looked up, the tested form may be a part) above
T1 sequence (Q92731 whole entry, looked up, the tested form may be a part): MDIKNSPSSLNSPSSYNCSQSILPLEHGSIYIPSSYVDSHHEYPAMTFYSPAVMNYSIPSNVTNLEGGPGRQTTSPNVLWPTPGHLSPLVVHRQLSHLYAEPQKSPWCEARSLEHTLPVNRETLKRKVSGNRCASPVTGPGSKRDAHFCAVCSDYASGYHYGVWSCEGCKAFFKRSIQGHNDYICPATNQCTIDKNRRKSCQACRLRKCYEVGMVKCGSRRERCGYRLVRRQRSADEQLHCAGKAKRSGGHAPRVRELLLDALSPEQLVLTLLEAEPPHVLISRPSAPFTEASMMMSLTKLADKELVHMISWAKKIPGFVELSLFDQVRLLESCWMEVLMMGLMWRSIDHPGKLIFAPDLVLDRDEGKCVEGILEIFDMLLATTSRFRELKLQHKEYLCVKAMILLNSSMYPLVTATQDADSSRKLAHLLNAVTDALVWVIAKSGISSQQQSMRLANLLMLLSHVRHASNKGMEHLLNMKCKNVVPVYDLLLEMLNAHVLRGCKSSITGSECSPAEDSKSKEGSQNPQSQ
Chain of Estrogen receptor beta (Homo sapiens) (Q92731 whole entry, looked up, the tested form may be a part): as above
Chain of Androgen Receptor/SRC-1 Co-activator, AR (gene 367) (P10275 whole entry, looked up): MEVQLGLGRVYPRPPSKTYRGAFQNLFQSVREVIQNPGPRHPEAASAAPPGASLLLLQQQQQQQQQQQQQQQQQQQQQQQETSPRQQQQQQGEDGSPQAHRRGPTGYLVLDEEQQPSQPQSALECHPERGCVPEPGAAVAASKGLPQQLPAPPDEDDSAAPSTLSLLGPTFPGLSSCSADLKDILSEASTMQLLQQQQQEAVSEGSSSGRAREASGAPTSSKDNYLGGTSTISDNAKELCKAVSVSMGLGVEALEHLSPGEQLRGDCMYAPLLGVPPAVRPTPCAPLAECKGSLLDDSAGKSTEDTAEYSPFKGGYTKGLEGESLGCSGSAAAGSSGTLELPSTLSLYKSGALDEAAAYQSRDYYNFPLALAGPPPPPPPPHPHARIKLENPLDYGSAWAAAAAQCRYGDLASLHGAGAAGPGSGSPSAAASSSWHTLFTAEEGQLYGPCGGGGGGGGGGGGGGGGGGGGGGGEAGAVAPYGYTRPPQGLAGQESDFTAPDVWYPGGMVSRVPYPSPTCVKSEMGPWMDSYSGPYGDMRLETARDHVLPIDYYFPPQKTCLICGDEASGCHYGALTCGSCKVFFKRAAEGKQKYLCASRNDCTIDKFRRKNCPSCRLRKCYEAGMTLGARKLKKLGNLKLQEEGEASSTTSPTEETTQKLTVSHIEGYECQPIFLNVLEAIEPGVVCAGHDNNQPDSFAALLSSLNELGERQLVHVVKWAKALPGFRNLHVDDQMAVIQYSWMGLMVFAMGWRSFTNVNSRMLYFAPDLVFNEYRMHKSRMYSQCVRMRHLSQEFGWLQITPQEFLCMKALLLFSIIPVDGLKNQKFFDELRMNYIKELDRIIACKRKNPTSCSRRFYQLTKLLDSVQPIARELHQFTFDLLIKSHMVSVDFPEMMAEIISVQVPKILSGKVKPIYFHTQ
Chain of bovine Estrogen Receptor (ER), ESR1 (gene 407238) (P49884 whole entry, looked up): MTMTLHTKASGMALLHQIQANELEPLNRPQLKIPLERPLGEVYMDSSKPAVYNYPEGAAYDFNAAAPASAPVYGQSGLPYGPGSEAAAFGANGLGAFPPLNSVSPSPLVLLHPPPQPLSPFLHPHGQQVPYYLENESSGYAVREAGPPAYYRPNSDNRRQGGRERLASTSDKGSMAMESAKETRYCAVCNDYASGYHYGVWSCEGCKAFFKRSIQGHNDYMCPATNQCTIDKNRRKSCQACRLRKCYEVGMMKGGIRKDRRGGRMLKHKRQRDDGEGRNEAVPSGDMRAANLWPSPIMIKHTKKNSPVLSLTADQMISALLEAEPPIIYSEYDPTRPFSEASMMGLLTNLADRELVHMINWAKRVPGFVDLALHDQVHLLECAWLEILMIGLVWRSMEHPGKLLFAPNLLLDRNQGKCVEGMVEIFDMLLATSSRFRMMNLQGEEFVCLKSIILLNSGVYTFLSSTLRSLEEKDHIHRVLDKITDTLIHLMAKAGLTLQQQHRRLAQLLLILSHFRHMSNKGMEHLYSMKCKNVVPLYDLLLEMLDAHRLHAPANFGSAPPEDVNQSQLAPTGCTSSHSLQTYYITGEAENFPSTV
Chain of PGR (gene 5241) (P06401 whole entry, looked up): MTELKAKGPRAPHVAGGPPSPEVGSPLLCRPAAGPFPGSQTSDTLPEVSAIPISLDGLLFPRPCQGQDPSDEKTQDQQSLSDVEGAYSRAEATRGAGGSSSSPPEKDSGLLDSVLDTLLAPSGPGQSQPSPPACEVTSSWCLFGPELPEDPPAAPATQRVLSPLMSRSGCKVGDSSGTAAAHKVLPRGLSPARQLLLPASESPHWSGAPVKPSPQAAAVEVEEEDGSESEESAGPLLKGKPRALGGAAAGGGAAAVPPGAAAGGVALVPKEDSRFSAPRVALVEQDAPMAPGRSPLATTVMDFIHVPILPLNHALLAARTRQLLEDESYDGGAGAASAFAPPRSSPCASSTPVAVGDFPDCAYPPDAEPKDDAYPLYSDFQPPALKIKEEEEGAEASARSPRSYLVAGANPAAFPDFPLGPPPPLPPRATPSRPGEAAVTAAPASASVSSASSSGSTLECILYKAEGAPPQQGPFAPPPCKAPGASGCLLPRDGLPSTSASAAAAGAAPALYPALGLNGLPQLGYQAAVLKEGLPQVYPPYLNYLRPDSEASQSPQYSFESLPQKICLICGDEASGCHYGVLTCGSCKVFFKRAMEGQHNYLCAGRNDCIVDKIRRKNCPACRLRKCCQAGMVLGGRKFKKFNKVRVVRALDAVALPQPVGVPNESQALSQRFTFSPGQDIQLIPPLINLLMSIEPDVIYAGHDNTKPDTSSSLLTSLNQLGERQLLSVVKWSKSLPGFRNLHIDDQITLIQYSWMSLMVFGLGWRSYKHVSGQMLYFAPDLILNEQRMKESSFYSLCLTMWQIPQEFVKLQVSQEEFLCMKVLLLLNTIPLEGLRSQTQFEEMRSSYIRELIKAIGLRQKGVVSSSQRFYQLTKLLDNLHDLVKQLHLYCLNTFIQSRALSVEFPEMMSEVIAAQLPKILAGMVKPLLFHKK
Chain of human Thyroid Receptor Alpha (TRa), THRA (gene 7067) (P10827 whole entry, looked up): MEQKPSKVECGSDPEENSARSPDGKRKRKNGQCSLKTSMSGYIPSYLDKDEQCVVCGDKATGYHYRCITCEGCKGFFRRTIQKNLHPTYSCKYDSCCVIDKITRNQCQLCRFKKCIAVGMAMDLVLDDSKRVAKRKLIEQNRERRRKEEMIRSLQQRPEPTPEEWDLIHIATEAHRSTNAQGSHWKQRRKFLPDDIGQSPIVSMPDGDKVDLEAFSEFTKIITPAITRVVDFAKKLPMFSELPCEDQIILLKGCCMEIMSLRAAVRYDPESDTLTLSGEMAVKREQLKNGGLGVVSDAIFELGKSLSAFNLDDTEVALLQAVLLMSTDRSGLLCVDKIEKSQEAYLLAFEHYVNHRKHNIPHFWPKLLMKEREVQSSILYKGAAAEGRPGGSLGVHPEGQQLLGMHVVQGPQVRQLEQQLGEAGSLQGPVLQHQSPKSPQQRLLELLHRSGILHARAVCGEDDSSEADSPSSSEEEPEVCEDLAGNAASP

As for `CNC`, the outcome in test [1] and in test [2] was inactive.
With `CCN(CC)C(=O)Cl`, in test [3], the AC50 is 2.82 µM (active).
For `CCNc1nc(NC(C)(C)C)nc(SC)n1`, the compound was called inactive in test [3].
In the case of `C1CCC(NC2CCCCC2)CC1`, the outcome in test [1] and in test [2] was inactive.
`CNC(=O)O/N=C/C(C)(C)S(C)=O` (stereo not given): the result in test [3], in test [2], in test [4], in test [5] and in [6] was inactive.
`C[C@@H]1C[C@@H]([C@H](O)CC2CC(=O)NC(=O)C2)C(=O)[C@@H](C)C1`: the outcome in [3] and in test [6] was inactive.
As to `O=C(NCO)NCO`, the outcome in test [1] and in test [2] was inactive.
For the compound `O=C1CCCN1`, the compound was called inactive in test [1] and in [2].
Turning to `NNC(=S)NN`, the compound was classed as inactive in [7], in test [2], in [5] and in [6]. For the same compound, in [8], the AC50 is 25.4 µM (active).
Take `Fc1ccc(C2(Cn3cncn3)OC2c2ccccc2Cl)cc1` (stereo not given): the outcome in test [3] was inactive. For the same compound, the AC50 in test [1] is 39.5 µM (active); in test [2], 23.7 µM (active); in test [4], 12.7 µM (active); in test [5] it was 27.3 µM (active); in test [6], 14.9 µM (active).
`CC12CC1(C)C(=O)N(c1cc(Cl)cc(Cl)c1)C2=O` (stereo not given): the outcome in test [3], in [9], in test [10] and in test [6] was inactive.
Regarding `COc1ccc(C=O)cc1OC`, the call in [1], in test [2], in test [5] and in test [6] was inactive.
Regarding `Cc1ccc(N)cc1Cl`, the compound was called inactive in test [3], in test [2], in [4] and in [6]. Further, the AC50 in test [5] was 15.3 µM (active).
Regarding `CC(C)(OO)c1ccccc1`, the result in test [1] and in test [2] was inactive.
`Oc1ccc(-c2ccccc2)cc1`: the AC50 in test [3] is 4.83 µM (active); in [6], 12.7 µM (active); with PGR (gene 5241), 43.2 µM (active). Further, the compound was called inactive in test [3].
As for `N#CCCO`, the call in test [3] was inactive.
On to `O=C1C2(Cl)C3(Cl)C4(Cl)C(Cl)(Cl)C5(Cl)C3(Cl)C1(Cl)C5(Cl)C24Cl` (stereo not given), for which the compound was called inactive in test [3], in [11] and in [8]. The AC50 was 19.2 µM (active) and 46.6 µM (active) and 26 µM (active) in test [9]; 28.5 µM (active) and 76.6 µM (active) and 31.5 µM (active) in [10].
As to `c1cc[c]([Hg][c]2ccccc2)cc1`, the call in [1], in test [2] and in [5] was inactive. For the same compound, the values for the AC50 in [9] and in test [10] were 41.9 µM (active) and 32.2 µM (active), respectively.
On to `Nc1ccc(-c2ccc(N)c(Cl)c2)cc1Cl`, for which the outcome in test [7] was inactive. The AC50 with PGR (gene 5241) is 41.1 µM (active).
Turning to `Cc1ccccc1C(=O)Nc1cccc(OC(C)C)c1`, the compound was called inactive in test [3], in [1], in test [2], in test [4], in test [9] and in test [10]. The result in test [5] was inactive.
With `CCOC(=O)Nc1cccc(OC(=O)Nc2ccccc2)c1`, the outcome in test [3], in test [2], in [5] and in test [6] was inactive.
Turning to `CC(C)(C)c1cc(O)ccc1O`, the compound was called inactive in test [1] and in [2].
With `O=C/C=C/c1ccccc1`, the call in test [1] and in test [2] was inactive.

The values above are taken from PubChem BioAssay (EPA / NIEHS).
